The nature of test [1]: BSK_BT_PBMCCytotoxicity: PBMC Cytotoxicity Assessment in the BioMAP Diversity Plus: BT Assay (AID 2284225).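 Also: PBMC viability measured by Alamar Blue dye reduction fluorescence.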 The note with it: primary human B cells with PBMC. In a few lines: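 PBMC (75,000/well) pretreated with compound 1 h, then activated with SEB and TSST-1 (20 ng/mL each final), incubated 90 h; Alamar Blue added 6 h, fluorescence read at 546/580 nm. Fitted relative to DMSO.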

Read-out in test [2]: Secreted IgG (sIgG), gene 3500
As to the kind of experiment: BSK_BT_sIgG: BioMAP Diversity Plus: BT Assay for Secreted IgG (sIgG) Biomarker Activity (AID 2284226). The note with it: primary human B cells with PBMC. In a few lines: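 Human B cell plus PBMC co-culture; secreted IgG measured by ELISA 24 h after chemical dosing. Response fitted in positive direction relative to DMSO baseline.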

A short description of test [3]: BSK_BT_Bcell_Proliferation: Viability Assessment in the BioMAP Diversity Plus: BT Assay for B cell Proliferation (AID 2284227). The settings on record: primary human B cells with PBMC. In outline:
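Human B cell/PBMC co-culture; test chemical added; 72 h; TCA fix (10%), 0.1% SRB stain, A560 for total protein as a proliferation read-out; positive-direction fit vs DMSO baseline.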

Read-out in test [4]: Interleukin 6 (IL6), IL6 (gene 3569)
As to the kind of experiment: BSK_BT_xIL6: BioMAP Diversity Plus: BT Assay for Interleukin 6 (IL6) Biomarker Activity (AID 2284228). The settings on record: primary human B cells with PBMC. In outline: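 B cells and peripheral blood mononuclear cells (human primary co-culture) were dosed with chemical, and after 24 h IL-6 released into the medium was measured by Luminex xMAP. Responses were analysed as gain of signal over DMSO control.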

Read-out in test [5]: Interleukin 17A (IL17A), IL17A (gene 3605)
As to the kind of experiment: BSK_BT_xIL17A: BioMAP Diversity Plus: BT Assay for Interleukin 17A (IL17A) Biomarker Activity (AID 2284229). The settings on record: primary human B cells with PBMC. In a few lines:
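Secreted IL-17A was the measured endpoint, read by Luminex xMAP multiplex in supernatants of a human B cell/PBMC co-culture harvested 24 h after chemical dosing. Signal increase relative to DMSO defined activity.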

Read-out in test [6]: Tumor necrosis factor (Homo sapiens) (UniProt P01375)
As to the kind of experiment: BSK_BT_xTNFa: BioMAP Diversity Plus: BT Assay for Tumor necrosis factor alpha (TNF-alpha) Biomarker Activity (AID 2284230). The note with it: primary human B cells with PBMC. In a few lines:
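Read-out: Luminex xMAP quantitation of secreted TNF-alpha from a B cell/PBMC co-culture 24 h after compound addition. Signal analysed relative to DMSO vehicle, positive fitting direction.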

Read-out in test [7]: Vascular cell adhesion molecule 1 (VCAM1), VCAM1 (gene 7412)
As to the kind of experiment: BSK_MyoF_VCAM1: BioMAP Diversity Plus: MyoF Assay for Vascular cell adhesion molecule 1 (VCAM1) Biomarker Activity (AID 2284231). The note with it: primary human lung fibroblasts. In a few lines:
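ELISA read-out of VCAM-1 on human lung fibroblasts 24 h after chemical treatment, with positive-direction curve fitting relative to DMSO controls. Parallel cultures were stained with sulforhodamine B for total protein to flag overt cytotoxicity.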

Read-out in test [8]: Collagen I, COL1A1 (gene 1277)
As to the kind of experiment: BSK_MyoF_CollagenI: BioMAP Diversity Plus: MyoF Assay for Collagen I Biomarker Activity (AID 2284238). The settings on record: primary human lung fibroblasts. In a few lines:
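Lung fibroblasts (human primary) dosed, 24 h; Collagen I by ELISA; positive-direction fit vs DMSO control. Parallel SRB total-protein staining (0.1% SRB, 10% TCA fixation, 560 nm) flags overt cytotoxicity.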

Read-out in test [9]: Collagen III, COL3A1 (gene 1281)
Nature of the test: BSK_MyoF_CollagenIII: BioMAP Diversity Plus: MyoF Assay for Collagen III Biomarker Activity (AID 2284239). The note with it: primary human lung fibroblasts. In a few lines: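 ELISA read-out of collagen III from human lung fibroblasts after 24 h of chemical treatment. The DMSO control served as negative control and baseline, with values fitted in the positive direction.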

Test [10] can be described thus: CCTE_Mundy_HCI_hNP1_Pro_ResponderAvgInten: CCTE's Proliferation Assay in human neuroprogenitor cells, Mundy Lab (AID 2284224; active = hit-call score of the fitted dose curve at least 0.9, where 1 is the maximum). In a few lines: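 Proliferation read as average intensity of BrdU-positive cells, imaged at 26.25 h post-dosing: chemical exposure started after 40–44 h culture, BrdU during final 4 h, paraformaldehyde fixation. Positive-direction fit relative to DMSO.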

Test [11] can be described thus: CCTE_Mundy_HCI_hNP1_Casp3_7: CCTE's Caspase-Glo 3/7 Assay in human neuroprogenitor cells for Apoptosis, Mundy Lab (AID 2284240). In a few lines: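 Luminescent caspase-3/7 readout, 26.5 h post-dose, in human neural progenitor cells from WA09 embryonic stem cells. Cells grew 40–44 h at 37 °C, 5% CO2 before chemical addition. Activity analysed as signal increase over DMSO baseline.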

Test [12] in a line: CCTE_Mundy_HCI_hNP1_CellTiter: CCTE's Cell Titer-Glo 2 Assay in human neuroprogenitor cells for Viability, Mundy Lab (AID 2284241; active = hit-call score of the fitted dose curve at least 0.9, where 1 is the maximum;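 as to AC50: a hit is a drop in ATP luminescence versus DMSO meaning reduced viability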). In outline: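 Viability read as luminescent ATP content (CellTiter-Glo, 30 min room temperature) twenty-four hours after dosing, relative to DMSO. Cells: WA09-derived hNP1 neuroprogenitors on poly-L-ornithine/laminin, plated 40 to 44 hours before chemical.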
(In general: In ATP-based viability assays light output follows the ATP content of the culture.)

Test [13] is described as follows: CCTE_Mundy_HCI_Cortical_Synap_Neur_Matur_NeuriteCount: CCTE's Synaptogenesis and Neurite Maturation Assay in rat cortical cells for Neurite Count, Mundy Lab (AID 2284222).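 As to outcome: exposure from day 7 to day 12 in vitro with readout at day 12.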 In outline: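 Rat cortical neurons, 96-well; AraC DIV 5; chemical + media change DIV 7; end DIV 12. Fix PFA/Hoechst, anti-MAP2 + anti-synaptophysin IF. HCI neurite count vs DMSO baseline.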
The nature of test [14]: CCTE_Mundy_HCI_Cortical_Synap_Neur_Matur_CellBodySpotCount: CCTE's Synaptogenesis and Neurite Maturation Assay in rat cortical cells for Cell Body Spot Count, Mundy Lab (AID 2284223). In outline:
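Rat cortical neurons; AraC @ DIV 5; dose + media change DIV 7; fix DIV 12; anti-MAP2/anti-synaptophysin IF, Hoechst; HCI count of soma synaptophysin puncta/neuron; DMSO = negative control.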

Test [15] can be described thus: CCTE_Mundy_HCI_Cortical_NOG_NeuronCount: CCTE's Neurite Outgrowth Assay in rat cortical cells for Neuron Count, Mundy Lab (AID 2284236; active = hit-call score of the fitted dose curve at least 0.9, where 1 is the maximum;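 also: neurons counted by imaging betaIII-tubulin and Hoechst stained cortical cells; cells exposed to compound for about 48 hours before fixation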). In a few lines: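 Read-out: neuron number by high-content imaging of betaIII-tubulin (Alexa Fluor-488) and Hoechst-labelled rat primary cortical cells.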
The nature of test [16]: CCTE_Mundy_HCI_Cortical_NOG_BPCount: CCTE's Neurite Outgrowth Assay in rat cortical cells for Branch Point Count, Mundy Lab (AID 2284237).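 As to AC50: branch points counted about two days after chemical exposure.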 In outline:
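Measured 50.33 h after dosing, this morphology endpoint uses rat primary cortical cultures labelled for betaIII-tubulin. Branch points are quantified by high-content imaging, with DMSO as negative control and baseline.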

A short description of test [17]: UKN2_HCS_IMR90_cell_viability: Viability Assessment in the University of Konstanz (UKN) Leist Lab Neural Crest Cell Migration Assay in human induced IMR90 Pluripotent Stem Cells (UKN2) (AID 2284233).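 Also: viability of neural crest cells differentiated from IMR90 iPSC measured by calcein-AM fluorescence imaging.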 In outline: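 Neural crest cells derived from IMR90 iPSC migrate into a stopper-free zone for 24 h in EGF/FGF medium, then are exposed to compound for 24 h. Viability assessed by calcein-AM and Hoechst staining with high-content imaging, fitted bidirectionally versus DMSO.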

Test [18] can be described thus: CCTE_Mundy_HCI_Cortical_Synap_Neur_Matur_NeuronCount: CCTE's Synaptogenesis and Neurite Maturation Assay in rat cortical cells for Neuron Count, Mundy Lab (AID 2284242; active = hit-call score of the fitted dose curve at least 0.9, where 1 is the maximum;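 also: hits reduce neuron count versus DMSO baseline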). In a few lines:
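Rat primary cortical cells, AraC added at DIV 5, dosed with media change from DIV 7 to DIV 12. Fixed, Hoechst-stained and immunolabelled for MAP2 and synaptophysin; neuron number counted by high-content imaging, loss fitted versus DMSO.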

“And” between values parts separate entries of the source, which are not always exact repeats. Equal entries are not always repeated. Results filed as inconclusive are left out. Where a structure was tested more than once in an assay, its records may differ in their call. The source made the active and inactive calls. The calls were made as follows, unless noted: active = hit-call score of the fitted dose curve at least 0.9, where 1 is the maximum; inactive = score below 0.9.

Sequence of Tumor necrosis factor (Homo sapiens) (P01375 whole entry, looked up): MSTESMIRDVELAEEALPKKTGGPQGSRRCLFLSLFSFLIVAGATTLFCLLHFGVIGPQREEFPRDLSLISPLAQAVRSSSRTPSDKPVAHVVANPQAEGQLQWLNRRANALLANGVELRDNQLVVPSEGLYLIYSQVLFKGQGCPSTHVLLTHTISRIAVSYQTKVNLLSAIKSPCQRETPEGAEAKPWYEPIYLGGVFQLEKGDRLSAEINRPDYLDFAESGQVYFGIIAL

In general, AC50 refers to the concentration at which the activity in the assay is half-maximal. Consider `CC(Cl)CN(C)C` (stereo not drawn), for which the outcome in test [1], in test [2], in test [3], in test [4], in [5] and in test [6] was inactive. In addition, the outcome in [8] and in test [9] was inactive. In addition, in [7], the AC50 is 20 µM (active).
For `N#Cc1c(-c2ccc(Cl)cc2)[nH]c(C(F)(F)F)c1Br`, the AC50 was 2.33 µM (active) in test [1]; 0.309 µM (active) in test [2]; 2.37 µM (active) in test [3]; 556 nM (active) in test [4]; 1.14 µM (active) in [5]; 10.8 µM (active) in test [6]. In addition, the AC50 in test [7] was 0.71 µM (active); in [8], 899 nM (active); in test [9], 0.63 µM (active).
On to `C=CC(=O)OCC(F)(F)C(F)F`, for which the call in test [10], in test [9], in [11] and in [12] was inactive. Besides, the AC50 in test [1] was 30 µM (active) and 23.6 µM (active); in test [2], 43 µM (active) and 48.8 µM (active); in test [3], 22.3 µM (active) and 36.2 µM (active); in test [4] it was 34.1 µM (active) and 31.7 µM (active); in [5], 30 µM (active) and 31.8 µM (active); in [6] it was 30 µM (active) and 29.8 µM (active). The AC50 in [7] was 44.1 µM (active) and 32.7 µM (active); in test [8], 46.7 µM (active) and 44.9 µM (active); in [9], 48.7 µM (active).
Consider `O=P1(N(CCCl)CCCl)NCCCO1` (stereo not drawn), for which the molecule was called inactive in test [13], in [14], in test [15], in [16], in test [11] and in test [12].
Turning to `Cc1c([N+](=O)[O-])cc2c(c1[N+](=O)[O-])C(C)(C)CC2(C)C`, the half-maximal activity concentration (AC50) was 33.2 µM (active) in test [1]; 20 µM (active) in [2]; 20 µM (active) in test [3]; 29.5 µM (active) in [6]; 6.96 µM (active) in test [7]. Further, the result in test [4], in test [5], in test [8] and in test [9] was inactive.
Turning to `CCOP(=S)(OCC)SCn1nnc2ccccc2c1=O`, the result in test [1], in test [3], in test [4], in [5], in [6] and in [7] was inactive. The result in test [8] and in [9] was inactive. The concentration at half-maximal activity (AC50) in test [2] was 20 µM (active).
Turning to `O=C(O)C(F)(OC(F)(F)C(F)(F)C(F)(F)F)C(F)(F)F` (stereo not drawn), the molecule was called inactive in test [13], in [14], in [10], in test [1], in test [2] and in test [3]. Moreover, the result in test [4], in test [5], in [6], in test [7], in test [17] and in test [16] was inactive. Moreover, the outcome in test [8], in test [9], in [11] and in test [12] was inactive. The AC50 was 0.22 µM (active) in [1]; 220 nM (active) and 291 nM (active) in test [3]; 6.18 µM (active) in test [6]; 6.27 µM (active) in [18].
As for `FC(F)(F)C(F)(C(F)(F)F)C(F)(F)C(F)(F)CC1CO1` (stereo not drawn), the call in test [10], in [1], in test [2], in test [3], in [4] and in [5] was inactive. Further, the result in test [6], in test [7], in [8], in test [9], in test [11] and in test [12] was inactive.
For `CO/N=C(/C(=O)OC)c1ccccc1COc1ccccc1C`, the AC50 is 5.23 µM (active) in test [13]; 3.33 µM (active) in [14]; 9.92 µM (active) in test [17]; 13.4 µM (active) in test [15]; 14.2 µM (active) in [16]; 33.2 µM (active) in test [11]. For the same molecule, the values for the AC50 in [12] and in test [18] were 82.5 µM (active) and 2.98 µM (active), respectively. Also, in test [10], the result was inactive.
With `CCOc1ccc(C(C)(C)COCc2cccc(Oc3ccccc3)c2)cc1`, the call in test [13], in test [14], in test [10], in [16], in test [11] and in test [12] was inactive. Moreover, in test [18], the AC50 is 15 µM (active).

(Values after PubChem BioAssay (EPA / NIEHS).)
